The text below walks through data of PubChem BioAssay (EPA / NIEHS).

Assay [1] is described as follows: Tanguay_ZF_120hpf_PIG_legacy: (Legacy) Oregon State University Tanguay Lab 120 Hour Post-fertilization zebrafish Assay for Pigmentation Malformation (AID 2283650). An outline of the steps:
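Pronase dechorionation at 4 hpf; embryos plated at 6 hpf, one per well; static exposure, sealed and foil-covered, 28C, to 120 hpf; pigmentation read by brightfield, binary; DMSO 0.64% baseline, 5uM trimethyltin chloride positive control.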

Assay [2] can be described thus: Tanguay_ZF_120hpf_CIRC_legacy: (Legacy) Oregon State University Tanguay Lab 120 Hour Post-fertilization zebrafish Assay for Circulatory Malformation (AID 2283651). An outline of the steps: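 Read-out: presence or absence of circulatory malformation at 120 hpf, scored by brightfield microscopy, fitted in the gain-of-signal direction against DMSO baseline. Wild-type 5D larvae were exposed from 6 hpf after enzymatic chorion removal.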

The nature of assay [3]: Tanguay_ZF_120hpf_SWIM_legacy: (Legacy) Oregon State University Tanguay Lab 120 Hour Post-fertilization zebrafish Assay for Swim Bladder Malformation (AID 2283654).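 Further: swim bladder malformation in each larva scored yes or no under brightfield.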 The gist of the method:
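Embryos lacking chorions were exposed individually and statically to test chemical from 6 to 120 hpf at 28C, with 0.64% DMSO as vehicle. At 120 hpf, swim bladder malformation was recorded as present or absent by brightfield microscopy.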

The nature of assay [4]: Tanguay_ZF_120hpf_TRUN_legacy: (Legacy) Oregon State University Tanguay Lab 120 Hour Post-fertilization zebrafish Assay for Truncated Body (AID 2283655). The gist of the method:
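Whole-embryo zebrafish screen: dechorionated 5D embryos, static exposure 6–120 hpf, 28C, sealed foil-covered plates, 0.64% DMSO. Binary truncation call; gain of signal versus DMSO baseline.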

The test system of assay [5] is Thyroperoxidase (TPO), gene 54314. The assay is described as follows: CCTE_Simmons_AUR_rTPO: CCTE's Amplex UltraRed Assay for Thyroperoxidase (TPO) Inhibition, Simmons Lab (AID 2283662).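 On AC50: potency for loss of signal meaning inhibition of peroxidase activity.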 The gist of the method: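 Endpoint is decreased Amplex UltraRed fluorescence after a 30-min, 37C reaction of rat thyroid microsomes with 300 uM H2O2. Eight test concentrations (5 nM–87.5 uM final) in 0.5% DMSO, three biological replicates each.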

Read-out in assay [6]: solute carrier (SLC22A6), SLC22A6 (gene 9356)
The assay is described as follows: LTEA_HepaRG_SLC22A6: Life Technologies and Expression Analysis (LTEA) Assay for solute carrier (SLC22A6) using HepaRG (AID 2283653; active means hit-call score of the fitted dose curve at least 0.9, where 1 is the maximum; inactive means score below 0.9). The conditions noted are these: mRNA level, 48 h; actives raise or lower the signal. The gist of the method: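 HepaRG, human liver line; 48 h chemical exposure; 8-pt half-log series from 100 uM in 0.5% DMSO, duplicate wells. Readout: TaqMan qRT-PCR of SLC22A6 mRNA, housekeeping-normalised; bidirectional curve fit vs DMSO baseline.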

Read-out in assay [7]: solute carrier (SLC10A1), SLC10A1 (gene 6554)
The assay is described as follows: LTEA_HepaRG_SLC10A1: Life Technologies and Expression Analysis (LTEA) Assay for solute carrier (SLC10A1) using HepaRG (AID 2283657; active means hit-call score of the fitted dose curve at least 0.9, where 1 is the maximum; inactive means score below 0.9). The note with it: mRNA level, 48 h; actives raise or lower the signal. An outline of the steps:
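Transcript levels were measured by qRT-PCR after human HepaRG cells received test chemical for 48 hours, up to 100 uM in half-log dilutions. Values come from bidirectional concentration-response fitting relative to 0.5% DMSO vehicle.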

Read-out in assay [8]: matrix metalloproteinase-1 (MMP1), MMP1 (gene 4312)
Put plainly: LTEA_HepaRG_MMP1: Life Technologies and Expression Analysis (LTEA) Assay for matrix metalloproteinase-1 (MMP1) using HepaRG (AID 2283658; active means hit-call score of the fitted dose curve at least 0.9, where 1 is the maximum; inactive means score below 0.9). The conditions noted are these: mRNA level, 48 h; actives raise or lower the signal. The gist of the method: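 MMP1 transcript read by TaqMan qRT-PCR (Fluidigm array) after 48 h chemical exposure of HepaRG cells in serum-free induction medium. Eight-point half-log series, top 100 uM, 0.5% DMSO vehicle. Bidirectional curve fit against DMSO baseline.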

The nature of assay [9]: Tanguay_ZF_120hpf_NC_legacy: (Legacy) Oregon State University Tanguay Lab 120 Hour Post-fertilization zebrafish Assay for Notochord and Tail Malformation (AID 2283656). The gist of the method: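 Dechorionated Tropical 5D wild-type zebrafish embryos, one per well from 6 hpf, statically exposed to 120 hpf at 28C in 0.64% DMSO final. Notochord distortion scored present/absent by brightfield; dead embryos excluded.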

Read-out in assay [10]: kallikrein-3 (KLK3), KLK3 (gene 354)
The assay is described as follows: LTEA_HepaRG_KLK3: Life Technologies and Expression Analysis (LTEA) Assay for kallikrein-3 (KLK3) using HepaRG (AID 2283652; active means hit-call score of the fitted dose curve at least 0.9, where 1 is the maximum; inactive means score below 0.9). The note with it: mRNA level, 48 h; actives raise or lower the signal. How it is done:
LTEA_HepaRG is a cell based, multiplexed-readout assay that uses HepaRG, a human liver cell line, with measurements taken at 48 hours after chemical dosing on a 96-well plate.LTEA_HepaRG_KLK3 is one of 102 assay component(s) measured in the LTEA HepaRG cell culture assay. It is a marker of Cellular remodeling.Data from the assay component LTEA_HepaRG_KLK3 was analyzed into 1 endpoint. This assay endpoint, LTEA_HepaRG_KLK3, was analyzed with bidirectional fitting relative to DMSO as the negative control and baseline of activity. Using a type of inducible reporter, measures of mRNA induction for gain or loss-of-signal activity can be used to understand regulation of transcription factor activity. To generalize the intended target to other relatable targets, this assay endpoint is annotated to the protease intended target family, where the subfamily is Cellular remodeling.
A total of 1060 chemcials from the ToxCast library were tested in eight-point concentration-response experiments. Cell culture and cytotoxicity assays were conducted at Thermo Fisher Scientific's Custom Services facility (Madison, WI). A single lot of human HepaRG cells (Thermo Fisher Scientific, Frederick, MD) was used for the cell culture experiments. 96-well format collagen type I coated plates of human HepaRG cells were prepared using established methods. Briefly, cryopreserved HepaRG cells were thawed, plated at a density of approximately 100,000 cells/well in HepaRG Thaw, Plate, and General Purpose media (HPRG770, Thermo Fisher Scientific), and incubated for 48 hours. […] Fluidigm's 96.96 Dynamic ArrayTM (Fluidigm, Amsterdam, the Netherlands) technology was used for gene expression analyses by quantitative reverse transcription polymerase chain reaction (qRT-PCR, performed by Quintiles/Expression Analysis, Durham, NC)89. […]

Inconclusive results are not listed. Activity calls are given as the source filed them. How the source made its calls, unless noted: active means hit-call score of the fitted dose curve at least 0.9, where 1 is the maximum; inconclusive means response in the unintended direction; inactive means score below 0.9.

Consider `Cc1ccc(C)c(O)c1`, for which the result in [1], in assay [2], in assay [3] and in [4] was inactive.

The term AC50 denotes the concentration at which the activity in the assay is half-maximal. Take `O=P(OC(CCl)CCl)(OC(CCl)CCl)OC(CCl)CCl`: the concentration at half-maximal activity (AC50) was 33.9 µM (active) in [1], 25.9 µM (active) in assay [3] and 36.2 µM (active) in assay [4]. Moreover, the result in assay [2] and in assay [5] was inactive.

`O=C(O)c1cccc(Oc2ccccc2)c1`: the compound was classed as inactive in assay [1], in [2], in assay [6], in [4], in assay [7] and in assay [8].

As to `O=c1n(CC2CO2)c(=O)n(CC2CO2)c(=O)n1CC1CO1` (configuration not stated), the call in assay [1], in assay [2], in assay [3], in assay [4] and in [9] was inactive. Moreover, the AC50 in assay [5] is 21.1 µM (active).

On to `Oc1ccc2c(c1)-c1ccccc1C2`, for which the results for the concentration at half-maximal activity (AC50) in assay [1] and in assay [5] were 41 µM (active) and 10.6 µM (active), respectively. The compound was classed as inactive in assay [2], in [3] and in assay [4].

`CC(=O)OCCC(C)C`: the call in assay [3] and in [4] was inactive.

Take `COC(=O)c1c(Cl)c(Cl)c(C(=O)OC)c(Cl)c1Cl`: the call in assay [2], in [3], in [4] and in assay [9] was inactive.

Regarding `C1N2CN3CN1CN(C2)C3`, the outcome in [2], in assay [3] and in assay [9] was inactive.

Take `Nc1ccc(Nc2ccccc2)cc1`: the AC50 in [1] was 48.7 µM (active); in assay [3] it was 45.6 µM (active); in [4], 40.8 µM (active); in assay [5], 3.09 µM (active).

In the case of `COC(=O)CC(=O)OC`, the compound was called inactive in assay [2] and in assay [4].

On to `CCOc1cccc(-n2cc(C(=O)N3CCN(c4cc(C(=O)O)c5ccccc5c4)CC3)nc2-c2ccc(C)cc2)c1`, for which the compound was called inactive in assay [1], in assay [3], in assay [4] and in assay [9]. The AC50 in assay [5] was 43.8 µM (active).

Turning to `CCCCCCCCO`, the outcome in assay [1] and in assay [4] was inactive.

For the compound `COc1cccc(-c2ccc(/C=C\CN3CCCCCC3)cc2Cl)c1`, the compound was called inactive in assay [1] and in assay [4].

Regarding `CNS(=O)(=O)c1cc(C(=O)N2CCC(CCN3C4CCC3CC(n3c(C)nc5ccccc53)C4)(c3cccc(F)c3)CC2)c(Cl)cc1F` (configuration not stated), the outcome in assay [1] and in [4] was inactive.

In the case of `COCCOCCOCCOC`, the outcome in assay [1], in assay [3], in assay [4] and in assay [9] was inactive.

In the case of `CCOC(=O)c1ccc(C2CCC(NC[C@H](O)COc3ccc(O)c(NS(C)(=O)=O)c3)CC2)cc1` (some centres not stated), the half-maximal activity concentration (AC50) in assay [5] is 1.12 µM (active).

As to `CC[C@H]1CC[C@H](NCc2cc3c(cc2OC)[C@H]2C[C@H]2C(=O)N3C)[C@H](c2ccccc2)N1`, the result in assay [1] and in assay [4] was inactive.

For the compound `CCOCCOCCOCCO`, the call in assay [1] and in assay [4] was inactive.

On to `O=C1OC(=O)C2C3C=CC(C3)C12` (configuration not stated), for which the outcome in assay [2], in assay [4] and in assay [9] was inactive.

Regarding `O=C(O)CCN(C1(C(=O)NO)CCCC1)S(=O)(=O)c1ccc(Oc2ccc(F)cc2)cc1`, the compound was called inactive in assay [2] and in assay [9]. In assay [5], the AC50 was 27.7 µM (active).

As for `CC(C)c1cccc(C(C)C)c1N1C(=O)c2ccc(O)cc2C1=O`, the call in [2], in assay [10], in assay [6], in assay [3] and in assay [8] was inactive. Moreover, in assay [7], the half-maximal activity concentration (AC50) is 78.7 µM (active).

In the case of `CCOC(=O)COc1ccc2c(c1)CC(NCC(O)c1cccc(Cl)c1)CC2` (configuration not stated), the compound was called inactive in assay [1], in [3] and in assay [4].

For `Cn1cnc([N+](=O)[O-])c1Sc1ncnc2nc[nH]c12`, the compound was classed as inactive in [2] and in assay [4]. In addition, the AC50 in [5] was 30.4 µM (active).

Turning to `Cc1ccc(S(=O)(=O)O)cc1C`, the result in [2], in assay [4] and in assay [9] was inactive.

With `CCCCCCCCCCCCc1ccccc1`, the outcome in [2], in assay [4] and in assay [9] was inactive.

For the compound `O=C(NS(=O)(=O)/C=C/c1ccccc1)c1ccc(F)cc1Cl`, the outcome in assay [1], in assay [4] and in assay [9] was inactive.

Consider `Nc1cccc(N)c1`, for which the outcome in assay [1], in [3] and in assay [4] was inactive. For the same compound, in [5], the concentration at half-maximal activity (AC50) is 5.02 µM (active).

For the compound `Nc1nc2ncc(CNc3ccc(C(=O)N[C@@H](CCC(=O)O)C(=O)O)cc3)nc2c(=O)[nH]1`, the call in assay [1], in assay [2] and in [4] was inactive. Also, in [5], the concentration at half-maximal activity (AC50) is 20.5 µM (active).

As for `COc1ccc2sc(C(=O)Nc3nnn[nH]3)c(OC(C)C)c2c1`, the outcome in [2], in [3], in [4] and in [9] was inactive.

Turning to `Cc1ccc(N)cc1O`, the outcome in assay [1], in [2] and in assay [9] was inactive. Moreover, the AC50 in [5] was 1.18 µM (active).

Regarding `CCCN(C1CCN(C(=O)C2CCNCC2)CC1)[C@@H]1CCc2ccc(OC)cc2C1`, the compound was classed as inactive in assay [1], in [2], in assay [4] and in assay [5].

As for `O=C(O)c1cc(N=Nc2ccc(S(=O)(=O)Nc3ccccn3)cc2)ccc1O`, the result in assay [1] and in assay [4] was inactive.

Take `COc1ccc(/C=C/S(=O)(=O)NC(=O)c2ccc(C)cc2Cl)cc1`: the compound was classed as inactive in [2], in [4] and in [9].

With `O=C(O)c1cccc(N(Cc2cccnc2)c2ccc(OC(F)F)c(OC(F)F)c2)c1`, the outcome in [2], in [3] and in assay [4] was inactive. In addition, the AC50 in [5] is 31.2 µM (active).
